Compound activity: PubChem, several laboratories
tim23-1 inh: inhibits growth of tim23-1 mutant yeast. S. cerevisiae tim23-1 growth, BacTiter-Glo luminescence, 24 h. inhibition, % at 20 µM. hit rate 1.3% among 330,000. AID 463212;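 active = growth inhibition of the mutant yeast at or above 50%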;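 note: temperature-sensitive mutant grown at 25 °C; plate controls were DMSO-treated mutant yeast for no effect and medium wells lacking yeast for full effect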
TIM10 inh: growth inhibitors of TIM10 yeast strain. inhibition, % at 10 µM. hit rate 1.4% among 330,000. S. cerevisiae TIM10 strain growth, BacTiter-Glo luminescence, 24 h;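 active = inhibition of 40% or more at the single tested concentration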;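 note: wild-type TIM10 isogenic control strain grown at permissive 25 °C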
PfHsp90 set2: reduces growth (ATP signal) of yeast expressing P. falciparum Hsp90; S. cerevisiae expressing PfHsp90, BacTiter-Glo ATP, 48 h; yeast lacking PDR1 and PDR3 efflux regulators; inhibition, % at 9.4 µM; hit rate 0.32% among 310,000; AID 504621;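 active = every replicate shows inhibition above about 80%, whatever the replicate mean, limit read from the data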;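 note: 0% = DMSO neutral controls and 100% = 20 µM radicicol positive controls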
NALP3 yeast inh: blocks the NALP3 inflammasome reconstituted in yeast | Yeast reconstituted NLRP3/ASC/caspase-1, beta-gal luminescence, 24 h | inhibition, % at 10 µM | hit rate 0.39% among 330,000 | AID 2825;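 active = inhibition of 50% or more; inactive = inhibition below 50%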;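 note: plate controls were induced DMSO wells for no effect and uninduced yeast grown without galactose for full effect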
NALP1 yeast inh: inhibitors of NALP1 inflammasome in yeast. S. cerevisiae NALP1/ASC/caspase-1 growth, X-gal OD620, 72 h. inhibition, % at 10 µM. hit rate 0.61% among 280,000; in the data active = inhibition mostly above about 24%, no sharp cut-off; inactive = mostly below about 32%
tim10-1 inh: growth inhibitors of tim10-1 mutant yeast. inhibition, % at 20 µM. hit rate 2.2% among 330,000. AID 463190. S. cerevisiae tim10-1 ts strain growth, BacTiter-Glo, 24 h;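 active = inhibition of at least 40%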;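 note: mutant grown at 25 °C; 0% = DMSO wells with yeast and 100% = wells holding no yeast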
tim10-1 confirm: tim10-1 yeast growth inhibition, confirmed; shares compounds with tim10-1 inh; S. cerevisiae tim10-1 ts strain growth, BacTiter-Glo, 24 h; inhibition, % at 20 µM; hit rate 56% among 7,400; AID 463213;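 active = inhibition of yeast growth at or above a set limit in either of two repeat tests at 20 µM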;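 note: tim10-1 mutant grown at permissive 25 °C to find synthetic lethal compounds; 0% = DMSO yeast wells and 100% = medium wells without yeast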
TIM10 conf: confirmation of TIM10 yeast growth inhibitors; shares compounds with TIM10 inh; AID 463215; S. cerevisiae tim10 strain growth, BacTiter-Glo luminescence, 24 h; hit rate 63% among 4,600; inhibition, % at 10 µM;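 active = inhibition of yeast growth at or above a set limit in either of two replicates at 10 µM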;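 note: this counterscreen used the strain with wild-type TIM10; 0% = yeast with DMSO and 100% = medium wells lacking yeast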
Starred values were filed as active, the others as inactive; . = no result given. In the library only some 4.2% were active in any assay of this set; here they are far more common.

SMILES	tim23-1 inh	TIM10 inh	PfHsp90 set2	NALP3 yeast inh	NALP1 yeast inh	tim10-1 inh	tim10-1 confirm	TIM10 conf
CCn1c(SCC(=O)Nc2ccc(N3CCOCC3)cc2)nnc1C1CC1	-8.7	-2.8	9.5	-5.4	.	-5.8	.	.
CCOC(=O)c1c(CSc2ccc(C)cc2)oc2ccc(O)cc12	16.4	-10.2	3.0	27.8	10.6	40.0	3.6	.
Cc1ccc(NC2=C(NCCO)C(=O)c3ccccc3C2=O)cc1	26.8	18.6	-12.3	7.7	23.5	43.5*	11.7	.
O=C(CSC(=S)N1CCOCC1)Nc1ccc(S(=O)(=O)Nc2ncccn2)cc1	-0.7	-2.3	-11.1	16.5	22.8	-7.1	.	.
Cc1[nH]c2ccc(C(=O)N3CCN(c4cccc(Cl)c4)CC3)cc2c1C	48.1	13.5	93.0*	10.0	0.4	56.0*	13.4	.
C=CCN(CC=C)S(=O)(=O)c1ccc(NC(=O)COc2ccccc2OC)cc1	38.7	42.4*	2.8	10.7	-1.0	45.4*	32.2*	-11.2
Cc1ccc(CC(=O)O/N=C(\N)c2ccccn2)cc1	21.0	24.4	-3.8	19.2	3.2	38.3	.	.
Clc1ccc2oc(-c3ccccc3)nc2c1	13.8	7.1	0.6	-13.4	4.2	0.8	.	.
Cc1cc(C(F)(F)F)c2c(C)nn(-c3ccccc3)c2n1	-1.0	9.7	4.2	3.6	.	6.8	.	.
Oc1ccc(C2Nc3cccc4cccc(c34)N2)c(O)c1	28.9	41.0*	1.3	18.9	4.2	42.3*	43.8*	37.5*
O=C(NC(=S)Nc1ccccc1N1CCOCC1)c1cccc([N+](=O)[O-])c1	41.3	43.9*	-17.6	15.7	11.4	44.0*	34.8*	42.9*
COc1cc(C(=O)N=c2sccn2C)c([N+](=O)[O-])cc1OC	3.7	10.8	4.7	13.0	-2.8	3.3	.	.
O=C(CN1C(=O)NC2(CCCCCC2)C1=O)c1ccc(F)cc1	-9.9	-14.3	-23.1	16.9	.	-34.0	.	.
Cc1nc2ccccc2c(=O)n1-c1cccc(NC(=O)c2cccs2)c1	7.2	5.5	-6.0	-18.1	.	5.0	.	.
Cc1[nH]n(-c2ccccc2)c(=O)c1/C=C1/C=c2ccccc2=N1	.	.	-10.5	.	11.0	.	.	.
COc1cc2c(cc1OC)C(c1ccc(-c3ccccc3Cl)o1)=NCC2	49.0	45.6*	.	27.5	25.1	46.0*	40.4*	47.3*
CC1=CC(C)(C)N2C(=O)C3(SCC(=O)N3c3ccc(F)cc3)c3cc(C)cc1c32 (centres undefined)	43.4	41.2*	.	2.9	-2.2	46.3*	25.7	37.4*
CN(C)c1nc(NCc2ccccc2)nc(N/N=C/c2ccc3c(c2)OCO3)n1	39.4	12.6	-0.7	38.8	6.3	40.9*	25.5	.
CCOC(=O)N1CCC(N2Cc3cccc(C(=O)Nc4ccccc4OC)c3C2=O)CC1	26.0	20.9	-10.6	13.2	12.4	17.1	.	.
Cc1nn(C(C)C(=O)NC2CCC(C)CC2)c(=O)c2nn(-c3ccccc3)c(C)c12 (centres undefined)	27.5	14.9	-11.7	-1.9	-4.1	40.7*	10.6	.
COc1ccc(CN(CC2CCCO2)C(=O)c2cc3sccc3n2C)c(OC)c1 (centres undefined)	21.7	31.6	-6.7	3.7	11.5	45.3*	29.4	.
COc1ccc2sc(N(CCCN(C)C)C(=O)c3ccc(S(=O)(=O)N4CCCc5ccccc54)cc3)nc2c1	27.7	38.9	.	35.9	.	57.5*	31.5*	.
Cc1ccnc(NC(=O)c2ccc([N+](=O)[O-])s2)c1	34.4	69.0*	0.1	3.2	3.4	75.3*	71.7*	79.9*
Cc1nnc(-c2cccc(Br)c2)c2cn(-c3ccccc3Cl)nc12	41.7	51.4*	0.9	-14.2	11.3	51.0*	39.2*	49.9*
CCCC(=O)Nc1ccc(NC(=O)c2ccccc2)nc1	8.4	4.0	4.2	-11.2	.	-5.2	.	.
SMILES	tim23-1 inh	TIM10 inh	PfHsp90 set2	NALP3 yeast inh	NALP1 yeast inh	tim10-1 inh	tim10-1 confirm	TIM10 conf
Cc1cc(N)n(-c2ncnc3scc(-c4ccc(Cl)cc4)c23)n1	19.4	19.6	-5.8	-8.9	6.8	20.1	.	.
CCCC(=O)NC(c1ccc(OC)cc1)c1ccc2cccnc2c1O (centres undefined)	20.8	20.9	.	3.2	4.7	33.7	.	.
COc1ccc2cc3cc(C(=O)N4CC(C)CC(C)C4)oc3nc2c1 (centres undefined)	46.0	30.0	-50.2	17.1	1.6	56.0*	20.6	.
O=c1c2ccccc2oc2ccc(NCCCN3CCOCC3)cc12	29.5	10.3	1.7	11.0	27.1	26.1	.	.
O=C(NP(=O)(N1CCCC1)N1CCCC1)C1=C(N2CCOCC2)/C(=C/c2cccc([N+](=O)[O-])c2)CC1	11.1	16.3	0.1	-8.7	11.5	27.9	.	.
Cn1cc(-c2nc3ccccc3[nH]2)c2ccccc21	-10.1	71.2*	11.5	31.5	-37.2	41.0*	26.6	-3.0
COc1cc2c(cc1OC)C(c1ccc(-c3ccc(Cl)cc3Cl)o1)=NCC2	44.6	47.6*	-56.1	26.8	20.3	51.1*	26.6	35.6*
CC(C)c1ccc(S(=O)(=O)c2ccc(NN)cc2)cc1	45.6	42.4*	-8.3	11.8	-24.4	44.5*	34.0*	31.2*
O=C(Nc1ccccc1N1CCOCC1)c1ccccc1[N+](=O)[O-]	11.3	-5.5	-8.1	0.8	-3.8	16.1	.	.
CC1CCN(S(=O)(=O)c2cc(Br)cc(C(=O)NC3=NCCS3)c2)CC1	33.6	41.4*	2.9	-2.1	3.5	45.7*	31.8*	39.8*
OC(COC1CCCCC1)CN1CCN(c2ccccc2)CC1 (centres undefined)	-7.0	5.0	36.8	9.5	.	8.4	.	.
S=C(NCCN1CCOCC1)N/N=C/c1c2ccccc2cc2ccccc12	30.1	41.9*	-6.2	-14.6	20.5	56.7*	43.2*	-18.4
CCOc1ccccc1NC(=O)C1C2CCC3C(CCC21)C3(Cl)Cl (centres undefined)	32.2	47.5*	7.0	0.3	-5.4	40.0	30.9*	43.2*
O=C(CSCC(=O)N1CCN(c2ccccc2)CC1)Nc1nc(-c2ccc(Cl)s2)cs1	9.0	6.9	4.2	25.8	34.6	6.7	.	.
CS(=O)(=O)Nc1ccccc1C(=O)NCCSc1ccc(Cl)cc1	25.7	10.3	2.7	19.4	23.1	4.5	.	.
CCOC(=O)c1c(C=O)c(C)n(Cc2ccccc2)c1C	22.5	25.7	50.4	7.9	17.3	27.9	.	.
Cc1ccc(OCCC(=O)OCC(=O)Nc2ccccc2)cc1	24.8	12.4	-0.9	7.3	5.9	17.0	.	.
Cc1ccc(/C=C/C(=O)OC(C)C(=O)NC2CCCCC2C)o1 (centres undefined)	7.6	5.2	-7.0	23.0	.	12.1	.	.
Clc1ccc(-c2nnc3sc(-c4ccc(Br)o4)nn23)cc1	-5.2	-29.4	-32.7	6.2	-8.1	-29.4	.	.
